# Measurements reported in ChEMBL document CHEMBL3988442, “University of Dundee, Small-Polar-MMV Screening Library” (2021).
# Out of some 48,000 compounds screened, about 13,000 (27%) showed an effect of 50% or more. Some of the results follow.
# Tested on: Wolbachia pipientis
# Assay: Anti-Wolbachia Cell-Based Screen
# Format: functional
# Parameters: scale not given: in the data most compounds retested in dose-response had high values
# Conditions: 5 µM
row,Structure (SMILES),Percent Effect
1,COc1cc(C(=O)NC(C)(C)CN2CCN(C)CC2)c2ccccc2n1,96.51%
2,Cn1ncnc1NS(=O)(=O)c1ccccc1,-4.376%
3,CS(=O)(=O)Nc1ccc([C@H]2OCC(=O)N[C@@H]2CO)cc1,-3.066%
4,CN(C)C(C(=O)NCCSc1ncn[nH]1)c1cccc(F)c1 (centres undefined),-5.881%
5,Cc1cc(N2CCCC(O)(CN(C)C)CC2)nc(-c2ccccc2)n1 (centres undefined),2.269%
6,CCN(Cc1nc(COC)no1)C(=O)CCNC(=O)c1ccccc1F,-2.73%
7,CS(=O)(=O)c1ccc2c(c1)N(C(=O)Cc1ccc(F)cc1)CCC2,9.452%
8,CCCN1CCC(NC(=O)Nc2ccc(OC)c(OC)c2)CC1,8.494%
9,O=C1NCCO[C@H]2CN(C(=O)CCc3ccc(Cl)cc3)CC[C@@H]12,1.273%
10,COc1cccc(CN2CCC3(CCN(c4ncc(C)cn4)C3)C2=O)c1 (centres undefined),-10.16%
11,CC(C)c1nc(CN(C)C(=O)C2CC(=O)N(Cc3ccncc3)C2)cs1 (centres undefined),6.051%
12,CCO[C@@H]1CCN(C(=O)c2ccc[nH]2)[C@@H]1Cc1cccnc1.O=C(O)C(F)(F)F,0.6367%
13,O=C(CCn1ccc(=O)[nH]c1=O)N1CCC(OCc2cccnc2)CC1,17.72%
14,CC(C)(C)c1nnc(NCc2ccc(F)cc2)o1,-7.164%
15,O=c1c2cccc(Cl)c2ncn1C1CCNC1 (centres undefined),5.785%
16,COCCNc1nc(C2CCCC2)nc2c1CCNCC2,12.56%
17,Fc1ccc(CN2CCC3(CC2)CC(c2cccnc2)CO3)cc1.O=C(O)C(F)(F)F.O=C(O)C(F)(F)F (centres undefined),97.05%
18,CC(C)=CCCC1(C)C=Cc2c(cc(C)n(CC(=O)O)c2=O)O1 (centres undefined),107.4%
19,O=C(CC1CCCO1)NCCc1ccccc1Br (centres undefined),-5.645%
20,CCCN(C(=O)CCS(=O)(=O)Cc1ccccc1)c1cccc(C)c1,-47.75%
21,O=C(CNc1cc2c(cc1Br)OCCO2)NC1CCS(=O)(=O)C1 (centres undefined),-16.13%
22,CC(=O)Nc1ccc(S(=O)(=O)NC(=O)CCC2CCCO2)cc1 (centres undefined),-4.56%
23,CC(c1ccc(-c2cnc(N)nc2)cc1)N1CCOCC1 (centres undefined),42.28%
24,Cc1cc(C)c(N(CC(O)CNCc2ccco2)S(C)(=O)=O)c(C)c1.O=C(O)c1ccccc1 (centres undefined),101.1%
25,CC(C)COc1cncc(NCC(O)c2ccco2)n1 (centres undefined),9.809%

row,Structure (SMILES),Percent Effect
1,CCc1nc(CN(C)Cc2nc(-c3ccccc3Cl)oc2C)no1,-5.34%
2,O=C(N1CCCO1)[C@@]12CCO[C@@H]1CCN(Cc1ccc(F)cc1)C2.O=C(O)C(F)(F)F,99.96%
3,Cc1cc(=O)c(C(=O)Nc2cccc(CCN3CCCC3)c2)c[nH]1,-5.108%
4,CCC(=O)N(C)CC(=O)Nc1ccc(Br)cn1,-3.099%
5,CC1(C)OC(=O)N(CCCOc2ccc(F)cc2)C1=O,96.74%
6,NCC1CCCN(c2nc(-c3ccccc3)nc3c2CCNCC3)C1 (centres undefined),-16.76%
7,Cc1[nH]nc2ncc(C(=O)N3CCN(CC(C)(C)O)CC3)cc12,-29.67%
8,Cc1nccn1CCC1CCCCN1C(=O)c1ccc(N(C)C)cc1 (centres undefined),11.5%
9,Cc1nc(CC(=O)NCCNc2nccc(C(F)(F)F)n2)cs1,-6.146%
10,Cc1ccc(C(N)=O)c(N2C[C@H]3OC(=O)N(C4CCCC4)[C@H]3C2)n1,112.7%
11,CC(C)c1n[nH]c(C2CN(C(=O)CCCn3cccn3)CCO2)n1 (centres undefined),-13%
12,CCc1cc(=O)[nH]c(-c2ccc(NCCc3ccc(O)cc3)nc2)n1,-8.547%
13,Cn1ccnc1CN1CCC(Cc2ccccn2)CC1,101.7%
14,O=S(=O)(NCC1CCOC1)N1CCc2ccccc2C1 (centres undefined),0.4119%
15,CN1Cc2ccccc2CC2(CCN(C(=O)N3CCOCC3)CC2)C1=O,102.4%
16,C[C@@H]1CN(CCC(=O)N(C)Cc2ccccc2)CC[C@@]1(O)C1CCC1,22.93%
17,Cc1nc(NC(=O)C2CCCN(C(N)=O)C2)sc1-c1ccccc1 (centres undefined),3.163%
18,Cc1cc(C)n(C2CCCN(C(=O)CN(C)c3cnccn3)C2)n1 (centres undefined),-4.644%
19,O=C(O)C(F)(F)F.O=C(O)C(F)(F)F.c1ccc(COC[C@H]2CC[C@H]3[C@H](CCN3c3ncccn3)O2)nc1,-2.736%
20,Fc1cnc(N2CCO[C@H]3[C@H](OCCN4CCCC4)CC[C@@H]32)nc1.O=C(O)C(F)(F)F,101.9%
21,O=C(O)C(F)(F)F.O=C(c1ccoc1)N1C[C@@H]2OCCN(c3ncccn3)[C@@H]2C1,85.6%
22,Cc1noc([C@]23COC[C@H]2CN(C(=O)CN(C)C)C3)n1.O=C(O)C(F)(F)F,111.8%
23,CC(C)C1=NOC2(CCN(Cc3c[nH]c4ccccc34)CC2)C1,126.9%
24,CCn1cc(NC(=O)NCC(c2cccs2)N(C)C)cn1 (centres undefined),-11.74%
25,CC(C)(C)c1oc(C(N)=O)cc1CN1CCCCC(N)C1 (centres undefined),-6.99%

row,Structure (SMILES),Percent Effect
1,Cn1c(C(F)(F)F)nn(CCNC(=O)NCc2ccccc2)c1=O,-13.86%
2,O=C(Cn1ccnc1)N1CCC(n2cc(-c3cccc(Cl)c3)nn2)CC1,2.937%
3,Cc1nc(NC(=O)NC2CC(=O)N(C(C)C)C2)nn1C(C)C (centres undefined),-10.65%
4,CC(=O)c1csc(-c2csc(Cn3ccc(=O)[nH]c3=O)n2)c1,-9.484%
5,Cc1ccc(C(=O)N(C)Cc2cc(Br)cs2)cn1,108.4%
6,COCC1CC2(CCN(Cc3ccc(C)o3)CC2)CN1C(C)C.O=C(O)C(F)(F)F.O=C(O)C(F)(F)F (centres undefined),100.3%
7,CCn1cnnc1CNC(=O)N1CCN(c2cccc(OC)c2)CC1,2.392%
8,CCC(C)(C)NCc1nc(C(C)(C)NC(=O)OC(C)(C)C)no1,2.253%
9,CC(C(=O)N1CCN(C(=O)c2ccc(F)cc2F)CC1)n1ccnc1 (centres undefined),-6.751%
10,Cl.Cl.Cn1cnc2c(N3CCOCC3)nc(C3CCNCC3)cc21,-9.589%
11,Cn1ncc2c(NCC3CCS(=O)(=O)C3)nc(-c3ccncc3)nc21 (centres undefined),10.96%
12,O=C(NC1(c2nc(C3CC3)no2)CCCCC1)c1ccncc1,-8.803%
13,CN1CCN(c2ncccc2CNc2ncccc2C#N)CC1,1.331%
14,CN1C[C@@H](C(=O)NC(C)(C)C)[C@@]2(COc3ccc(F)cc3C2=O)C1,107.1%
15,Cc1ccc([C@@H]2CN(C(=O)c3ccon3)C[C@H]2NC(=O)C2CC2)cc1,-0.9032%
16,CN(Cc1ccccc1)C(=O)c1nc(S(C)(=O)=O)n2ccccc12,-0.6664%
17,O=C(O)C(F)(F)F.O=C(O)C(F)(F)F.c1cncc(COCc2nnc3n2CCN(CC2CC2)C3)c1,-1.478%
18,O=C(CN1CCCCCC1=O)NCC1CCN(c2ccccc2)C1 (centres undefined),-4.287%
19,COCC1CN(C(=O)Cc2cccc(F)c2)Cc2ccnn2C1.O=C(O)C(F)(F)F (centres undefined),13.65%
20,CCS(=O)(=O)N1CCCC2(CCCN2Cc2cccc(F)c2)C1.O=C(O)C(F)(F)F (centres undefined),-5.383%
21,Cc1ccc(CNCc2nnc3n2CCCC3C(F)(F)F)o1 (centres undefined),18.11%
22,CCNC(=O)[C@@H]1C[C@H](N)CN1C(=O)Cc1cc(C)ccc1C,-8.677%
23,O=C(Cn1c(=O)oc2ccccc21)NCC(O)c1ccc2c(c1)CCO2 (centres undefined),-5.514%
24,O=C(NCCCN1CCOCC1)c1cc(-c2ccccc2)[nH]n1,93.89%
